Measured values from the supplement of paper PMC4166925.
± gives the standard deviation of the averaged measurements. Whole data set: some 33,000 sequences, median “E-score (dimensionless, -0.5 to 0.5)” near -0.049, cut for the highest 2% near 0.37. What follows is part of a selection rich in the highest values, with near analogues and random picks from the rest.

These sequences were tested on T1, PmTbr T-box DNA-binding domain (GST fusion) (assay: PBM E-score of 8-mer (E-score (dimensionless, -0.5 to 0.5)); Tbr is Tbrain of the sea star Patiria miniata (Pm) or the sea urchin Strongylocentrotus purpuratus (Sp); higher = stronger binding preference). Conditions: the construct has about 5 more residues each side.
T1 sequence: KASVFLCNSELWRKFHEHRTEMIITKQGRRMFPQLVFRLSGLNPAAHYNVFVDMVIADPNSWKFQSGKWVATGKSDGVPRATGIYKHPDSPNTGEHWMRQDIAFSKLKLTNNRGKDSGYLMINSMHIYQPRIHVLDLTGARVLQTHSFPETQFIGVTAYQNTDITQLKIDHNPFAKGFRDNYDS
Summary of the method: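 Primer extension turned Universal Agilent oligonucleotide arrays double-stranded. They were incubated with 200 nM protein in PBS (pH 7.5); the protein was a GST-fused Tbr T-box DNA-binding domain expressed in BL21 E. coli at 20 °C and purified on glutathione. Every ungapped 8-mer was scored from the scanned, quantified probe intensities, and the Universal PBM Analysis Suite gave each an enrichment E-score averaged over duplicate arrays.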

Row | Sequence | PBM E-score of 8-mer
1 | GGAACTCC | -0.22 ± 0.083
2 | ATCACGAG | 0.167 ± 0.054
3 | TGCGAACA | 0.396 ± 0.0075
4 | CCTTAACG | 0.00703 ± 0.089
5 | AACCTAGG | -0.0117 ± 0.074
6 | GGCAACGA | 0.0835 ± 0.033
7 | GTTGATCA | 0.0616 ± 0.0014
8 | CACCTATG | 0.429 ± 0.011
9 | GCGCGAAC | 0.411 ± 0.017
10 | CAGCGGTA | -0.061 ± 0.018
11 | TGTTTGAA | 0.112 ± 0.0038
12 | AGCTGTGG | 0.0136 ± 0.075
13 | AACCTGTA | -0.252 ± 0.046
14 | AAACACCG | 0.143 ± 0.013
15 | GGTGCGAA | 0.48957 ± 0.00016
16 | AACACAGC | 0.0601 ± 0.048
17 | ATCAATAA | -0.279 ± 0.033
18 | GTGTGTTA | 0.274 ± 0.012
19 | GGTCGATA | 0.0375 ± 0.069
20 | ATTACACC | 0.349 ± 0.0023
21 | ACTAGCAA | 0.00762 ± 0.0026
22 | GTCCCCAA | -0.071 ± 0.1
23 | ACCGACAC | 0.391 ± 0.02

Row | Sequence | PBM E-score of 8-mer
24 | AGCACCGC | 0.0529 ± 0.038
25 | AGCGAACG | 0.0481 ± 0.02
26 | CAGCGCTG | 0.0573 ± 0.064
27 | CACACACG | 0.181 ± 0.059
28 | ACAAGGTA | -0.0243 ± 0.03
29 | AGTATTGG | -0.0858 ± 0.022
30 | ATTAAGTA | -0.154 ± 0.096
31 | AAGAGTGT | 0.289 ± 0.055
32 | CTGTTGGA | 0.0599 ± 0.038
33 | GTGTCAAC | 0.466 ± 0.007
34 | ACTGTTAT | 0.0989 ± 0.046
35 | GCGGCAGC | 0.0309 ± 0.0077
36 | GGTTAGCA | 0.314 ± 0.027
37 | ACGTGCTA | 0.417 ± 0.019
38 | ATCATAGC | 0.0043 ± 0.09
39 | ATAGGTGA | 0.345 ± 0.028
40 | AACAGGTG | 0.4042 ± 0.00081
41 | ACATTAGG | 0.0856 ± 0.037
42 | TGTGCCAA | 0.351 ± 0.013
43 | AGAGTGAT | 0.239 ± 0.0043
44 | AGTCACAC | 0.462 ± 0.0029
45 | AGGGGGGC | -0.222 ± 0.034
46 | GAGTGAAA | 0.16 ± 0.1

Row | Sequence | PBM E-score of 8-mer
47 | AGCTCCCA | -0.308 ± 0.076
48 | CAGATGAC | -0.0423 ± 0.069
49 | AGCAACAC | 0.383 ± 0.0078
50 | CTATACCA | -0.205 ± 0.013
51 | CGAGAACA | 0.2 ± 0.0064
52 | AGTACTCC | -0.28 ± 0.033
53 | ACCAGGTC | -0.101 ± 0.039
54 | ACGTGACT | 0.0526 ± 0.086
55 | TAAGGTGA | 0.3578 ± 0.00067
56 | ATAGCTAG | -0.0742 ± 0.12
57 | ACAGGCTC | 0.0148 ± 0.018
58 | GGGCACCA | -0.125 ± 0.059
59 | CCTCGCGA | 0.281 ± 0.00058
60 | CGCGAAAC | 0.355 ± 0.0087
61 | GGACGCAC | -0.0479 ± 0.052
62 | GCTAGCAC | 0.33 ± 0.0063
63 | ATCCAGCA | -0.175 ± 0.032
64 | ATTTCGCC | -0.0762 ± 0.14
65 | AATTCGAC | -0.0254 ± 0.029
66 | CCATCACG | 0.033 ± 0.018
67 | GCTAACAA | 0.252 ± 0.013
68 | CTCAACAC | 0.321 ± 0.029
69 | AGCCACGG | -0.119 ± 0.013

Row | Sequence | PBM E-score of 8-mer
70 | AGGGGAGG | -0.223 ± 0.07
71 | CTGTGAAA | 0.384 ± 0.0085
72 | TGCGTGAA | 0.3679 ± 0.0033
73 | ACCTCACC | 0.261 ± 0.028
74 | GAACGACA | 0.106 ± 0.025
75 | ACACTTAT | 0.387 ± 0.0076
76 | GTGTGCTA | 0.3066 ± 0.0011
77 | AACCTACC | -0.0696 ± 0.071
78 | TATTGGGA | -0.222 ± 0.0037
79 | CTGTAGCA | -0.0144 ± 0.079
80 | ACGAGGTG | 0.4446 ± 0.0042
81 | GCCTCTGA | 0.0009 ± 0.067
82 | CTGTTACA | 0.197 ± 0.0076
83 | AAGAATGT | -0.0657 ± 0.011
84 | CTAGCACC | 0.449 ± 0.006
85 | CATTTTGC | -0.00766 ± 0.017
86 | CGCGCTCA | 0.13 ± 0.034
87 | ACTGCGAT | 0.107 ± 0.048
88 | ACTGAAAC | -0.0158 ± 0.016
89 | ACACGTGT | 0.403 ± 0.023
90 | CTTCGCGC | 0.3742 ± 0.0014
91 | CGTGTCGA | 0.288 ± 0.052
92 | ACCATTAA | -0.0404 ± 0.015

Row | Sequence | PBM E-score of 8-mer
93 | CTGACCTA | -0.194 ± 0.079
94 | CCACCACG | -0.00839 ± 0.13
95 | AACACTCA | 0.323 ± 0.0094
96 | CCTCACAC | 0.475 ± 0.005
97 | CACTTCAC | 0.396 ± 0.012
98 | AACGTGTA | 0.156 ± 0.04
99 | ATTCCTCG | -0.0674 ± 0.053
100 | ATCTCACA | 0.372 ± 0.021
101 | CGGCCTAA | -0.0861 ± 0.036
102 | AACTTAGA | -0.157 ± 0.055
103 | CGTCACAC | 0.433 ± 0.017
104 | AAGTGACT | 0.092 ± 0.006
105 | CTGTGAAC | 0.356 ± 0.0043
106 | GTTGCTCA | 0.0245 ± 0.051
107 | AGGCAAAT | -0.324 ± 0.053
108 | CAAAGGTC | -0.13 ± 0.039
109 | AGTATAAT | -0.0999 ± 0.092
110 | GAACCTTA | -0.144 ± 0.042
111 | GAGACACA | 0.053 ± 0.046
